The supplement of paper PMC11417369
The full ranking holds about 25,000 sequences; the median of “ln(normalized median fluorescence intensity)” is about 9.3, and the highest 2% start at about 10. What follows is part of a selection rich in the highest values, with near analogues and random picks from the rest.

Tested on: PF3D7_0420300 AP2 domain 1 (GST-tagged)
Test: gcPBM binding intensity (ln(normalized median fluorescence intensity)); higher = stronger DNA binding
Procedure, shortened: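 Plasmodium falciparum DNA-binding domains carrying a GST tag were expressed in E. coli and applied for 1 h, at about 25 μg on average, to an Agilent 4 × 180k array. The array held primer-extended double-stranded 36-bp intergenic genomic probes together with negative controls, and binding took place in 1× PBS with 1% milk, 0.2 mg/ml BSA, 0.5% salmon testes DNA and 0.03% Triton X-100. An Alexa488 anti-GST antibody detected bound protein, and the array was scanned at 488 nm. Binding intensity is taken as the highest Masliner-normalised natural-log median intensity across replicate spots of either probe orientation.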

| Sequence | gcPBM binding intensity (ln) |
| --- | --- |
| AACATACAGAAACACACACACACACCCACACCCACA [CACACA_site493] | 10.3 |
| TATATATATATATATACATGCATTTCTCATGTACAT [TGCATGCA_site621] | 9.14 |
| TTCAAAGACACAATCACACACATACATAAATATACA [CACACA_site687] | 9.84 |
| ATCTTATATTATCACACACACACGCACAAAACAGAA [CACACA_site1463] | 10.1 |
| GATAGAAAAAAATAATGTACACACACATATATGTTT [XGTACX_site392] | 9.72 |
| TATATTAACAAAATGGTGCAATAATTTCTATATTGT [GTGCAC_site9430] | 9.21 |
| CGTATATATATATACACACACATATATATATGTAAA [CACACA_site195] | 9.69 |
| ACATGTAAATTTACATGTACATGTAACACTTAATAT [XGTACX_site4575] | 9.39 |
| CACCCATAGAAACACACACACGCATAAAAAAAAAAA [CACACA_site1513] | 9.71 |
| ATATATATAAAACACACACACACATGTTTTAAAACT [CACACA_site78] | 10.2 |
| AAATAAATAATATGTAAACACACAAAAAATAAAAAT [CACACA_site8307] | 9.72 |
| TTATACTAAATGAACACACACACATATATATATATA [CACACA_site99] | 9.81 |
| AACAAAATAAAACACACACACAAATGTACATATATA [CACACA_site2424] | 10.2 |
| ATATATGATGTAAAAGCACACATATATATATATATA [CACACA_site9330] | 9.21 |
| TCATAAATTAAACACACACACACATCTGGATACCCC [CACACA_site9096] | 10.3 |
| AATAAAAAAAAAAAAAAAAAAAAAAAGACACTAAAA [CACACA_negctrl_site1075] | 9.33 |
| AAAAAAAAAAAACACACACACACACCCATATACATA [CACACA_site2664] | 10.3 |
| TGTTTATATAATATTCTACACACCAACAACAAACAT [CACACA_site8087] | 9.74 |
| TATATATGTAGACGTTGTACTTTTTTGTAAGTTTAA [XGTACX_site5638] | 9.13 |
| CATATAAGACAAAAGGTGCAATTTTAATGCTTTTAT [GTGCAC_site9432] | 9.31 |
| TAAAAAAGTTATATTACACACTTTATTGGTTAACTT [CACACA_site653] | 9.35 |
| ATATTATAATTAAAACGTACGTATTTATGAATTCAT [XGTACX_site1047] | 9.16 |
| TATATACCTATATACACACACATATATTATAGATAT [CACACA_site6266] | 9.82 |
| TATATATAGAAACACACACACACCAAAGCGTAGCGC [CACACA_site62] | 10 |

| Sequence | gcPBM binding intensity (ln) |
| --- | --- |
| AAAAAAAATTCACACTGTACAAAAGCATAAATAAAC [XGTACX_site5408] | 9.75 |
| AACAGACATACATACACACATACATACAGACATACA [CACACA_site1942] | 9.9 |
| AATACAATTTATAACACACACACAATAATACATATA [CACACA_site1252] | 10.2 |
| ATGCATATATTTATGTGTACATATATTTGTAGGGGG [XGTACX_site6063] | 10.7 |
| TATAAAAATAAGCACACACACAAATATATATTTATT [CACACA_site922] | 10.1 |
| TTTATACTTGTAAATGCACACATAAGATGCGACTAA [CACACA_site8662] | 9.18 |
| CAGATAGACTTATATGCATGCATTCACATACCAACA [TGCATGCA_site163] | 9.27 |
| ATATATATATAATAAGTGCAAAAAAAAGAAAAAAAT | 9.74 |
| CAACAAAATAAACACACACACACAAACACAAAAAAA [CACACA_site5806] | 10.3 |
| CTTATATTAAAACACACACACGCACAAAACAGAAAT [CACACA_site1462] | 10.2 |
| AATATTATAATATAAACACACAAAATTCAATTATAT [CACACA_site3789] | 9.69 |
| CACCCACCCAGACACACACACACAAAAAAAAAAAGA [CACACA_site499] | 10.1 |
| ACAGAAAAAAGACACACACACATAATATACATACAT [CACACA_site6991] | 10.2 |
| ACCTATATAAATTATACACACAAATATAAATATATA [CACACA_site2843] | 9.66 |
| TATAAATTTATAAATAGTACATATATTTATATATAT [XGTACX_site6433] | 9.07 |
| TTAATATAACTTTTTGCACACTTAATTTTTTTTTTT [CACACA_site3364] | 9.44 |
| TATTTATACCTATACACACACACACGGATATTTATA [CACACA_site7123] | 10.2 |
| TTTTTTTTTTTTTTTTGTACATAATAAATGTTCTTA [XGTACX_site6754] | 8.64 |
| AACAATATATTGAATAGTACATATATATAAACATAT [XGTACX_site2811] | 9.46 |
| AATAAATAAATATATACACACATATATATATAATAT [CACACA_site921] | 9.6 |
| TACATATAAAAGTACACACACACACCCATATATATA [CACACA_site941] | 10.2 |
| TTTATAAAAATATACACACATACAAATATGCATATA [CACACA_site712] | 9.44 |
| AAAAAAATAAAACACACACACAAAAAAATAAAAATA [CACACA_site465] | 10.2 |
| TAAAGGCAAACAAACACACACACATATATACCTATA [CACACA_site7078] | 9.91 |
